Records with an inconclusive call do not appear. Values without a mark were called inactive. Active and inactive are the calls of the source. Calls come from the whole dose curve.
% is set by controls: 0 for no effect and ±100 for the full control effect; potency is the fitted concentration of half-maximal effect.

The test is described as follows: Nuclear factor erythroid 2-related factor 2/antioxidant responsive element (Nrf2/ARE) small molecule agonists: luciferase reporter gene qHTS assay in human keratinocytes (AID 1919969). Note: nearly all actives have a fitted effect of over 35% in size. The following applies: KeratinoSens HaCaT ARE-luciferase, luminescence, 24 h; series mostly up to 92.4 µM; activity, positive = activation: at the top concentration. The source says:
National Center for Advancing Translational Sciences [NCATS]
Division of Preclinical Innovation [DPI]
U.S. Environmental Protection Agency [EPA]
National Institutes of Environmental Health Sciences [NIEHS]
National Toxicology Program [NTP]
U.S. Food and Drug Administration [FDA]
Oxidative stress has been implicated in the pathogenesis of a variety of diseases ranging from cancer to neurodegeneration. The antioxidant response element (ARE) signaling pathway plays an important role in the amelioration of oxidative stress. The KeratinoSens (Givaudan, Switzerland) is an in vitro test method which quantifies luciferase induction as a measure of activation of Keap1-Nrf2-antioxidationt/electrophile response element (ARE) dependant pathway in HaCaT human keratinocytes stably transfected with a selectable plasmid. The KeratinoSens assay is a cell-based assay with a reporter cell line to detect potential skin sensitizers by their ability to induce the Nrf2/ARE-response. The activation of the report gene under culture conditions can be detected by ONE-Glo Luciferase Assay System (Promega, Madison, WI). This cell line has been used to screen the Tox21 10K compound library to identify agonists that induce oxidative stress. The cytotoxicity of the Tox21 compound library against the KS-ARE cell line was tested in parallel by measuring the cell viability using CellTiter- Fluor assay system (Promega, Madison, WI) in the same wells.
HaCaT derived cell line KeratinoSens were dispensed at 1,500 cells/5uL/well in 1536-well white wall/solid bottom plates using a Multidrop Combi (ThermoFisher Scientific, Waltham, MA) dispenser. After the assay plates were incubated at 37 C/5% CO2 for 5 h, 23 nL of compounds dissolved in DMSO, positive controls or DMSO only was transferred to the assay plate by a pintool workstation (Kalypsys, San Diego, CA). The plates were incubated at 37 C/5% CO2 for 23 h, followed by addition of 1uL/well of CellTiter-Fluor reagent into the assay plates using a Flying Reagent Dispenser (Aurora Discovery, San Diego, CA) for cell viability readout that measures cytotoxicity. After 1 h incubation at 37 C/5% CO2 the fluorescence intensity was measured using a ViewLux (PerkinElmer, Shelton, CT) plate reader. Then 4uL/well of One-Glo were added using a Flying Reagent Dispenser. After the plates were incubated at room temperature for 30 min, the luminescence intensity in the assay plates was measured using ViewLux plate reader.
In general terms: Reporter assays use an easily measured gene product as a stand-in for the process of interest.
As to `COC(=O)C1(O)c2ccccc2-c2ccccc21`, the “activity, positive = activation” value is 0.676%. Consider `O=S1(=O)OCCO1`, for which the “activity, positive = activation” value is -3.88%. For the molecule `CCC[CH2][Sn]([CH2]CCC)([CH2]CCC)[CH2]CCC`, the Potency was 15.4 µM (active). Consider `O=C(N[C@H]1CN2CCC1CC2)c1cc2ccoc2cn1`, for which the “activity, positive = activation” value is -15.3%. Turning to `CCOP(=S)(OCC)SCS(=O)(=O)CC`, the “activity, positive = activation” value is 0.175%. Consider `COP(=O)(OC)O/C(=C/Cl)c1cc(Cl)c(Cl)cc1Cl`, for which the Potency was 51.3 µM (active). Turning to `C#CC1(O)CCCCC1`, the “activity, positive = activation” value is 4.36%. `Cc1cc(C)c(C(=O)P(=O)(c2ccccc2)c2ccccc2)c(C)c1`: the “activity, positive = activation” value was -37.2%. In the case of `CC(C)N1C(=O)N(c2ccccc2)CSC1=NC(C)(C)C`, the “activity, positive = activation” value is -11.6%.

Regarding `CCOC(=O)COc1cc(-c2nn(C)c(OC(F)F)c2Cl)c(F)cc1Cl`, the “activity, positive = activation” value is -0.937%. Regarding `CC(C)c1c(CN(C)C(C)Cc2ccccc2)n(C)n(-c2ccccc2)c1=O` (stereo not given), the “activity, positive = activation” value is 0.718% [at 42.5 µM]. Turning to `C[C@H]1CNCCc2ccc(Cl)cc21`, the “activity, positive = activation” value was 0.422% [at 42.5 µM]. Regarding `CCNc1nc(NC(C)C(C)C)nc(SC)n1` (stereo not given), the “activity, positive = activation” value is 1.65%. For `CC1=C(C(=O)O)N2C(=O)[C@@H](N)[C@H]2SC1`, the activity, positive = activation was -0.189% [at 19 µM]. Still for that read-out and setting: as for `CCC1(c2ccccc2)C(=O)NC(=O)NC1=O`, the figure is -0.112%; as for `ClCc1ccc(Cl)cc1Cl`, 0.596%; as for `CN=CNc1ccc(C)cc1C`, -2.99%. For `CCCCC(=O)Cl`, the “activity, positive = activation” value was 17.1%. For `CCCSP(=O)(OCC)Oc1ccc(Br)cc1Cl` (stereo not given), the “activity, positive = activation” value was 5.06% [at 42.5 µM]. `c1ccc2c(c1)CCNC2`: the “activity, positive = activation” value is 0.309%. Still for that read-out and setting: as for `N#C/C=C/c1ccccc1`, the figure is 0.493%. Regarding `Cc1nc(N(C)C)nc(OC(=O)N(C)C)c1C`, the “activity, positive = activation” value was -18.2%.

For `CCOP(=O)(OCC)O/C(=C/Cl)c1ccc(Cl)cc1Cl`, the “activity, positive = activation” value is 9.45%. In the case of `CSC(=O)c1c(C(F)F)nc(C(F)(F)F)c(C(=O)SC)c1CC(C)C`, the Potency is 24.2 µM (active).

On to `CCCOC(=O)Cc1ccc(OCC(=O)N(CC)CC)c(OC)c1`, for which the “activity, positive = activation” value was -4.59% [at 42.5 µM].

For `NC1CCC(CC2CCC(N)CC2)CC1` (stereo not given), the “activity, positive = activation” value is -10.8%.

As for `CC[N+]1(C)CCCC(OC(=O)C(O)(c2ccccc2)c2ccccc2)C1` (stereo not given), the “activity, positive = activation” value is -9.06% [at 42.5 µM].

`ClCCCCCCCl`: the “activity, positive = activation” value was -8.14%. Consider `O=[N+]([O-])c1c2ccccc2cc2ccccc12`, for which the Potency was 21.4 µM (active). For the molecule `C[C@@H]1CC[C@@]2(OC1)O[C@H]1[C@@H](O)[C@H]3[C@@H]4CC[C@H]5C[C@@H](O[C@@H]6O[C@H](CO)[C@H](O[C@@H]7O[C@H](CO)[C@@H](O)[C@H](O[C@@H]8OC[C@@H](O)[C@H](O)[C@H]8O)[C@H]7O[C@@H]7O[C@H](CO)[C@@H](O)[C@H](O[C@@H]8O[C@H](CO)[C@@H](O)[C@H](O)[C@H]8O)[C@H]7O)[C@H](O)[C@H]6O)[C@H](O)C[C@]5(C)[C@H]4CC[C@]3(C)[C@H]1[C@@H]2C`, the “activity, positive = activation” value is -37.2%. Still for that read-out and setting: as for `C[C@H]1CCC[C@H](O)CCCCCc2cc(O)cc(O)c2C(=O)O1`, the figure is -17.5%.

Take `Nc1ccc(Cl)cc1C(=O)c1ccccc1F`: the “activity, positive = activation” value is 3.83% [at 42.5 µM]. Take `O=c1oc2ccccc2c(O)c1C1CCCc2ccccc21` (stereo not given): the “activity, positive = activation” value is -14.2%. On the same count and under the same terms, the figure for `O=C1CN=C(c2ccccc2)c2cc(Cl)ccc2N1CC1CC1` is 20.4%. Still for that read-out and setting: the figure for `Oc1c(Cl)cccc1Cl` is -4.72%; for `COP(=S)(OC)Oc1ccc([N+](=O)[O-])c(C)c1` it is 8.27%. Still for that read-out and setting: as for `CCCCP(CCCC)CCCC`, the figure is -10.6%. As to `CCCOc1nn(C(=O)NS(=O)(=O)c2ccccc2C(=O)OC)c(=O)n1C`, the Potency is 68.3 µM (active). Regarding `CO/N=C(\C(=O)OC)c1ccccc1CO/N=C(\C)c1cccc(C(F)(F)F)c1`, the “activity, positive = activation” value is -12%. For `CC1C(=O)C[C@]2(C(C)C)C[C@H]12` (stereo not given in full), the “activity, positive = activation” value was -6.87%.
